# Data published in PubChem BioAssay AID1345085 (National Center for Advancing Translational Sciences (NCATS), 2018).
# Results filed as inconclusive are left out. Active and inactive are the calls of the source. The call rests on the fitted dose curve; in most records, active means well fitted cell-killing curve with a large enough effect; inconclusive means small, poorly fitted or top-dose-only effect, or effect the other way; inactive means no such curve, though single readings can be large or run the other way. *1 amine or outer side, *2 acyl side, *3 side chain or, on linkers, in order; H or OH if unused. Where a SMILES comes first, the peptide text is derived from it. Bridges are numbered along the chain shown (N, C = ends). Roman numbers before positions name the chains, in order. [ ]: non-standard residue; d: D form. Actinocin(9to1) = Cc1c2oc3c(C)ccc(C(=O)[*:1])c3nc-2c(C(=O)[*:2])c(N)c1=O; NMeV = CN[C@H](C(=O)O)C(C)C; Sar = CNCC(=O)O
# Test system: CASKI
# Experiment: Confirmatory qHTS for gynecologic anti-cancer compounds from libraries of approved drugs and bioactive compounds; further: nearly all actives have a fitted effect of over 55% in size
# Conditions: gynecologic cancer cell panel viability, ATPlite luminescence, 48 h; series mostly up to 57.6 µM
# Summary of the method: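 Viability is measured as ATP-dependent luciferase light using ATPlite, read 15 min after reagent addition at room temperature. Compounds, in DMSO, span 57.5 uM down to 0.977 nM over 11 threefold steps for 48 h.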
# Potency means the concentration at half of the fitted maximal effect.
row,Compound,Potency
1,CN1C(=O)C(Cc2c[nH]c3ccccc23)NC1=S (centres undefined),inactive
2,Cc1cc(Nc2cc(N3CCN(C)CC3)nc(/C=C/c3ccccc3)n2)n[nH]1,19.3 µM (active)
3,CCCCc1oc2ccccc2c1C(=O)c1cc(I)c(OCCN(CC)CC)c(I)c1,79.4 µM (active)
4,CCN[C@H]1C[C@H](C)S(=O)(=O)c2sc(S(N)(=O)=O)cc21,inactive
5,"Cc1c2oc3c(C)ccc(C(=O)N[C@@H]4C(=O)N[C@H](C(C)C)C(=O)N5CCC[C@H]5C(=O)N(C)CC(=O)N(C)[C@@H](C(C)C)C(=O)O[C@@H]4C)c3nc-2c(C(=O)N[C@@H]2C(=O)N[C@H](C(C)C)C(=O)N3CCC[C@H]3C(=O)N(C)CC(=O)N(C)[C@@H](C(C)C)C(=O)O[C@@H]2C)c(N)c1=O (I: T[dV]P[Sar][NMeV] / II: T[dV]P[Sar][NMeV]; ester I:1-I:C, II:1-II:C; linker I:N-II:N via Actinocin(9to1))",0.611 µM (active)
6,COc1cccc2c1C(=O)c1c(O)c3c(c(O)c1C2=O)C[C@@](O)(C(=O)CO)C[C@@H]3O[C@H]1C[C@H](N)[C@H](O[C@@H]2CCCCO2)[C@H](C)O1,17.2 µM (active)
7,CCS(=O)(=O)N1CCN(c2ccc(Nc3ncc(C(N)=O)c(NC4CC4)n3)cc2)CC1,10.9 µM (active)
8,NCCOc1cc(C(=O)Nc2cc(OCCN)c3ccccc3n2)nc(C(=O)Nc2cc(OCCN)c3ccccc3n2)c1,30.6 µM (active)
9,CC(C)C[C@H](NC(=O)[C@@H](NC(=O)c1cccc(-c2ccccc2)n1)[C@@H](C)O)B(O)O,0.0611 µM (active)
